Measured values taken from PubChem BioAssay (EPA / NIEHS).
Values joined by “and” are separate entries in the source; they are usually repeats but may differ in a detail not shown here. Identical values can stand only once. More than one record can exist for a structure, and the calls need not agree. Active and inactive are the calls of the source. Rule for the calls: active = hit-call score of the fitted dose curve at least 0.9, where 1 is the maximum; inactive = score below 0.9.

The compounds below were run on Interleukin-1 alpha (IL1a), IL1A (gene 3552) (assay: BSK_IMphg_IL1a: BioMAP Diversity Plus: IMphg Assay for Interleukin-1 alpha (IL1a) Biomarker Activity (AID 2284290)). Conditions: primary human endothelial cells with macrophages.
Protocol: BSK_IMphg is a cell-based, multiplexed-readout assay that uses venular endothelial cells and macrophages, a human vascular primary cell, with measurements taken at 24 hours after chemical dosing in a microplate: 96-well plate.BSK_IMphg_IL1a is an assay component measured in the BSK_IMphg assay. It measures IL-1a antibody related to regulation of gene expression using ELISA technology.Data from the assay component BSK_IMphg_IL1a was analyzed at the endpoint, BSK_IMphg_IL1a, in the positive analysis fitting direction relative to DMSO as the negative control and baseline of activity. Using a type of binding reporter, gain or loss-of-signal activity can be used to understand protein changes. To generalize the intended target to other relatable targets, this assay endpoint is annotated to the 'cytokine' intended target family, where the subfamily is 'interleukins'.
The levels of cell surface (or secreted, indicated by the prefix "s") biomarker endpoints were measured by ELISA. Overt cytotoxicity to cells in confluent adherent cultures (all systems other than the BT system) was assessed by measuring total protein levels using sulforhodamine B (SRB) staining in parallel cultures at the time of biomarker measurements, indicated as SRB endpoints. For proliferation assays for adherent cell types, individual cell types are cultured at sub-confluence and relative cell numbers quantified by SRB staining at time points optimized for each system (48 h: 3C and CASM3C systems; 72 h: BT and HDF3CGF systems; 96 h: SAg system). SRB was performed by staining cells with 0.1% SRB after fixation with 10% TCA and reading wells at 560 nm.Viability and proliferation of PBMC (T cells) was quantified by Alamar Blue reduction for the SAg and BT systems. For PBMC viability (referred to as PBMC Cytotoxicity within the assay endpoint names), cells were plated (75,000/well in a 96-well plate) and then chemical samples added for 1 h before addition of activators, SEB and TSST-1 (20 ng/mL final concentration each). Cells were incubated for 90 h. Then, Alamar Blue (20 uL/well) (Invitrogen, Cat DAL1100) was added for 6 h, and the plates were read with a fluorescence microplate reader at 546/580 nm (excitation/emission). For PBMC proliferation, cells were plated and activated as above but incubated for only 16 h prior to addition of Alamar Blue. Plates were read after 6 h.

Row | Compound | outcome | AC50
1 | COC(F)(C(F)F)C(F)(F)F (stereo not given) | inactive | 
2 | O=C(O)C(F)(F)C(F)(F)C(F)(F)OC(F)(F)F | inactive | 
3 | O=S(=O)(O)CCC(F)(F)C(F)(F)C(F)(F)C(F)(F)F | inactive | 
4 | NC(=O)C(F)(F)C(F)(F)C(F)(F)C(F)(F)C(N)=O | inactive | 
5 | FC(F)(F)C(F)(F)C(F)(F)C(F)(F)C(F)(F)C(F)(F)CC[Si](Cl)(Cl)Cl | inactive | 
6 | C=CC(=O)OCCC(F)(F)C(F)(F)C(F)(F)C(F)(F)F | inactive | 
7 | C=CC(=O)OCC(F)(F)C(F)(F)C(F)(F)C(F)(F)C(F)(F)C(F)(F)C(F)(F)C(F)F | inactive | 
8 | NS(=O)(=O)C(F)(F)C(F)(F)C(F)(F)C(F)(F)C(F)(F)C(F)(F)F | inactive | 6.98 µM (active)
9 | CNS(=O)(=O)C(F)(F)C(F)(F)C(F)(F)C(F)(F)C(F)(F)C(F)(F)C(F)(F)C(F)(F)F |  | 6.58 µM (active) and 9.9 µM (active)
10 | NCC(F)(F)C(F)(F)C(F)(F)C(F)(F)C(F)(F)C(F)(F)F | inactive | 
11 | OCC(F)(F)C(F)(F)C(F)(F)C(F)(F)C(F)(F)C(F)(F)CO | inactive | 
12 | O=C(Cl)C(F)(F)C(F)(F)C(F)(F)C(F)(F)C(F)(F)C(F)(F)F | inactive | 
13 | FC(F)(F)C(F)(F)C(F)(F)C(F)(F)C(F)(F)C(F)(F)C(F)(F)CCI | inactive | 
14 | O=S(=O)(O)CCC(F)(F)C(F)(F)C(F)(F)C(F)(F)C(F)(F)C(F)(F)C(F)(F)C(F)(F)F | inactive | 
15 | O=C(O)CCC(F)(F)C(F)(F)C(F)(F)C(F)(F)C(F)(F)C(F)(F)C(F)(F)F | inactive | 
16 | NC(O)(C(F)(F)F)C(F)(F)F | inactive | 
17 | OC(O)C(F)(F)C(F)(F)F | inactive | 
18 | C[Si](Cl)(Cl)CCC(F)(F)C(F)(F)C(F)(F)C(F)(F)C(F)(F)C(F)(F)F | inactive | 
19 | OCCCC(F)(F)C(F)(F)C(F)(F)C(F)(F)C(F)(F)C(F)(F)C(F)(F)C(F)(F)F |  | 47.7 µM (active) and 51 µM (active)

Row | Compound | outcome | AC50
20 | O=C(O)C(F)(F)C(F)(F)C(F)(F)C(F)(F)C(F)(F)C(F)(F)C(F)F | inactive | 
21 | OCC(F)(F)C(F)(F)C(F)(F)C(F)(F)C(F)(F)C(F)(F)C(F)(F)C(F)(F)CO |  | 47.6 µM (active) and 50.3 µM (active)
22 | NC(=O)C(F)(F)C(F)(F)C(F)(F)C(F)F | inactive | 
23 | CCN(CCO)S(=O)(=O)C(F)(F)C(F)(F)C(F)(F)C(F)(F)C(F)(F)C(F)(F)C(F)(F)C(F)(F)F | inactive | 
24 | OCC(O)CC(F)(F)C(F)(F)C(F)(F)C(F)(F)C(F)(F)C(F)(F)C(F)(F)C(F)(F)F (stereo not given) | inactive | 
25 | O=C(O)C(F)(F)C(F)(F)C(F)(F)OC(F)(C(F)(F)F)C(F)(F)F | inactive | 
26 | OCC(F)(F)C(F)(F)C(F)(F)CO | inactive | 
27 | O=C(F)C1(F)C(F)(F)C(F)(F)C(F)(F)C(F)(F)C1(F)F | inactive | 
28 | O=C(Cl)C(F)(F)C(F)(F)C(F)(F)C(F)(F)C(F)(F)C(F)(F)C(F)(F)F | inactive | 
29 | O=S(=O)(OCC(F)(F)F)C(F)(F)C(F)(F)C(F)(F)C(F)(F)F | inactive | 
30 | NC(=O)C(F)(F)C(F)(F)C(F)(F)C(F)(F)C(F)(F)C(F)(F)C(F)(F)F | inactive | 
31 | CO[Si](C)(CCC(F)(F)C(F)(F)C(F)(F)C(F)(F)C(F)(F)C(F)(F)F)OC | inactive | 
32 | OCCCCC(F)(F)C(F)(F)C(F)(F)C(F)(F)F | inactive | 
33 | C=C(C)C(=O)OCC(F)(F)C(F)(F)C(F)(F)C(F)F | inactive | 
34 | O=S(=O)(Cl)C(F)(F)C(F)(F)C(F)(F)C(F)(F)C(F)(F)C(F)(F)C(F)(F)C(F)(F)F | inactive | 
35 | C=CC(=O)OCC(F)(F)C(F)(F)C(F)(F)COC(=O)C=C | inactive | 45 µM (active)
36 | NC(=O)C(F)(F)C(F)(F)C(F)(F)F | inactive | 
37 | O=C(O)C(F)(F)C(F)(F)C(F)(F)C(=O)O | inactive | 
38 | NCC(F)(F)C(F)(F)C(F)(F)C(F)(F)C(F)(F)C(F)(F)C(F)(F)C(F)(F)F | inactive | 
